PubChem BioAssay
The list shows a part of the results. Calls of active or inactive are those of the source. Unless noted, no stated cut-off is given here; in the data, active means activation above about 8.9%; inactive means the rest.

Legend:
[1] = STAT1 signaling activators, confirmation, cell-based, HTS, luciferase reporter (AID 1262;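 active means activation above a set limit carried over from the earlier primary STAT1 screen, cut at about 140% in these data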;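 further: simple ratio to median IFN-gamma plus DMSO wells so 0% means no light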); settings: NIH 3T3 STAT1-luciferase reporter, IFN-gamma potentiation, luminescence; at 5.7 µM; hits give high values; 100% = IFN-gamma EC80 alone, no compound
[2] = NF-kB reporter activators, TNF-alpha stimulated, counter-screen for STAT1 activator project, cell-based, HEK293T, luciferase luminescence (AID 1306;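 active means activation above the mean of solvent-only control wells plus 3 SD, set per campaign, cut at about 130% in these data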;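 further: TNF-alpha given at a submaximal dose yielding about 80% of full reporter signal; values are well signal over median control so 100% means no change and 0% no light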); settings: at 5.7 µM, hits give high values, 100% = TNF-alpha with vehicle only
[3] = target: Signal transducer and activator of transcription 3 (Homo sapiens) (UniProt P40763); experiment: STAT3 reporter activation by STAT1 hits, confirmation, counter-screen for STAT1 activator project, U3A cells, luciferase, luminescence (AID 1316;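 active means activation above the solvent-only control well mean plus 3 SD, set per plate batch, cut at about 110% in these data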;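 further: 0% = no luminescence and 100% = median IL-6 plus DMSO wells; higher means more STAT3 reporter activation so hits are non-selective activators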); settings: IL-6, luminescence, at 5.7 µM, hits give high values, 100 = IL-6 alone, no compound effect, cells lack STAT1
[4] = test system: TLR4-MyD88 interaction (human), BLA complementation; experiment: TLR4-MyD88 association inhibitors, retest, confirmation, cell-based, HeLa CL3-4, BLA complementation, FRET ratio (AID 941;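 active means mean inhibition across three repeat runs above about 25% carried over from the earlier screen, limit read from the data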;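 further: plate controls were DMSO only for no effect and clavulanic acid blocking BLA at full dose for full effect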); settings: CCF4 FRET ratio, at 8.4 µM, hits give high values
[5] = inhibitors of full-length beta-lactamase reporter, confirmation, artefact control for TLR4-MyD88 binding inhibitor project, cell-based, HeLa, full-length BLA, CCF4 FRET ratio (AID 1237;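 active means mean inhibition over three repeats above about 26% taken from the earlier screen, limit read from the data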;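 further: HeLa cells stably expressing beta-lactamase reporter as counterscreen for TLR4-MyD88 inhibitors; 0% = DMSO and 100% = clavulanic acid full inhibition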); settings: at 8.4 µM, hits give high values
[6] = STAT3 reporter inhibitors, retest of hits, confirmation, U3A cells, luciferase, luminescence (AID 1265;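 active means inhibition above the hit cutoff computed for the primary STAT3 screen, cut at about 44% in these data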;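 further: 0% = IL-6 plus DMSO and 100% = IL-6 plus nifuroxazide control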); settings: IL-6 STAT3 luciferase reporter, at 5.7 µM, hits give high values, cell line lacks STAT1
[7] = NF-kB reporter inhibitors in human cells, confirmation, counter-screen for STAT3 inhibitor project, cell-based, HEK293T, luciferase, TNF-alpha stimulus (AID 1308;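 active means inhibition above the mean of solvent-only control wells plus 3 SD, cutoff set per campaign, cut at about 13% in these data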;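 further: 0% = TNF-alpha with DMSO and 100% = TNF-alpha with MG high control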); settings: TNF-alpha induced, at 5.7 µM, hits give high values
[8] = STAT1 reporter inhibitors, IFN-gamma induced, confirmation, counter-screen for STAT3 inhibitor project, cell-based, NIH 3T3, luciferase luminescence (AID 1317;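 active means inhibition above the mean plus 3 SD of solvent-only control wells, limit set per screening run, cut at about 16% in these data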;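 further: 0% = DMSO with IFN-gamma and 100% = nifuroxazide control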); settings: NIH 3T3 STAT1-luciferase reporter, at 5.7 µM, hits give high values
[9] = KLF5 expression inhibitors, confirmation, DLD-1 cells, luminescence (AID 1834;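 active means inhibition above a set limit taken from the earlier primary screen, cut at about 63% in these data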;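 further: 0% = DMSO wells and 100% = LY294002 at 200 µM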); settings: DLD-1 KLF5 promoter firefly luciferase reporter, at 4 µM, hits give high values
[10] = cytotoxicity in rat IEC-6 cells, cytotoxicity control for KLF5 inhibitor project, cell-based, luminescence, triplicate (AID 1905; in the data active means inhibition above about 23%;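 further: cells exposed to compounds for 48 hours before viability read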); settings: IEC-6 rat intestinal cells, viability luminescence; at 4 µM; hits give high values
[11] = target: Nuclear receptor coactivator 3 (Homo sapiens) (UniProt Q9Y6Q9); experiment: SRC3 coactivator transcriptional activity inhibitors, confirmation, cell-based, luminescence, quadruplicate (AID 588792;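 active means mean inhibition over 43.08%, the solvent-only control mean plus 3 SD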;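 further: 0% = DMSO treated cells and 100% = gossypol at 36 µM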); settings: HEK293 GAL4-SRC3 luciferase reporter, at 3.6 µM, hits give high values
[12] = test system: transactivating tegument protein VP16 (Human herpesvirus 1), Gal4-VP16 luciferase reporter; experiment: VP16 transactivation inhibitors, counter-screen for SRC3 inhibitor project, cell-based, luminescence, high throughput (AID 588794; in the data active means inhibition above about 30%); settings: mammalian cells, VP16-driven luciferase reporter luminescence; at 3.6 µM; hits give high values
[13] = target: Nuclear receptor coactivator 1 (Homo sapiens) (UniProt Q15788); experiment: SRC1 coactivator transcriptional activity inhibitors, confirmation, cell-based, luminescence, quadruplicate (AID 588820;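 active means mean inhibition above 46.68%, the untreated control wells mean plus 3 SD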;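 further: 0% = DMSO wells and 100% = gossypol 36 µM treated wells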); settings: HEK293 GAL4-SRC1 luciferase reporter, at 3.6 µM, hits give high values
[14] = VP16 transactivation inhibitors, counter-screen for SRC1 inhibitor project, cell-based, luminescence, high throughput (AID 588824; in the data active means inhibition above about 25%); settings: cell-based VP16 transactivation luciferase luminescence; at 3.6 µM; hits give high values
[15] = target: Photoreceptor-specific nuclear receptor (Homo sapiens) (UniProt Q9Y5X4); experiment: NR2E3 agonist confirmation in cells, cell-based, luminescence, CHO-S two-hybrid (AID 624378;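 active means average inhibition above a cutoff equal to the mean inhibition of all tested compounds plus one SD, cut at about 70% in these data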;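 further: 0% = DMSO in NR2E3 cells and 100% = DMSO in cells lacking NR2E3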); settings: CHO-S mammalian two-hybrid NR2E3-NCOR, luciferase luminescence; at 3.98 µM; hits give high values
Photoreceptor-specific nuclear receptor (Homo sapiens), sequence (Q9Y5X4 whole entry, looked up, the tested form may be a part): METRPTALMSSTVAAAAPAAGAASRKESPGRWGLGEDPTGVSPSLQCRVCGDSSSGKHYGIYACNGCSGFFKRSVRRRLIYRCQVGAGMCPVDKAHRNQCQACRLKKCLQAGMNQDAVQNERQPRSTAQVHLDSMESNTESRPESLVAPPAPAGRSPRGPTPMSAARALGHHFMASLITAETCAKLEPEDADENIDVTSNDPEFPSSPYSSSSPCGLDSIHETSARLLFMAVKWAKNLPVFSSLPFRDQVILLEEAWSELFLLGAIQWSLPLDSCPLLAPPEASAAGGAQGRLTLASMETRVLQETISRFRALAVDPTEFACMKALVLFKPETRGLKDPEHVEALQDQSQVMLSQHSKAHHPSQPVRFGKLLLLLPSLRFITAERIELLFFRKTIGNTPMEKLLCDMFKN

[16] = GAL4-VP16 reporter modulators, confirmation, counter-screen for NR2E3 agonist project, cell-based, luminescence, CHO-S, high throughput (AID 624379;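 active means mean inhibition above a cutoff equal to the average over all tested compounds plus one standard deviation, cut at about 70% in these data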;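 further: 0% = DMSO with VP16-transfected cells and 100% = DMSO with cells lacking VP16; higher means less reporter light so more repression of VP16 activity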); settings: CHO-S GAL4-VP16 luciferase reporter, at 3.98 µM, hits give high values
[17] = StAR promoter reporter inhibitors, counter-screen for LRH-1 inverse agonist project, cell-based, luminescence, high throughput (AID 651611; in the data active means inhibition above about 28%); settings: StAR promoter luciferase reporter counterscreen, at 3.6 µM, hits give high values
[18] = target: Nuclear receptor subfamily 5 group A member 2 (Homo sapiens) (UniProt O00482); experiment: LRH-1 (NR5A2) inverse agonists, retest, confirmation, cell-based, luminescence (AID 651613; in the data active means inhibition above about 42%;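 further: HEK293T cells co-transfected with LRH-1 and StAR promoter luciferase reporter; 0% = vehicle wells and 100% = parental cells lacking receptor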); settings: cell-based LRH-1 luciferase reporter, inverse agonism; at 3.6 µM; hits give high values
Nuclear receptor subfamily 5 group A member 2 (Homo sapiens), sequence (O00482 whole entry, looked up): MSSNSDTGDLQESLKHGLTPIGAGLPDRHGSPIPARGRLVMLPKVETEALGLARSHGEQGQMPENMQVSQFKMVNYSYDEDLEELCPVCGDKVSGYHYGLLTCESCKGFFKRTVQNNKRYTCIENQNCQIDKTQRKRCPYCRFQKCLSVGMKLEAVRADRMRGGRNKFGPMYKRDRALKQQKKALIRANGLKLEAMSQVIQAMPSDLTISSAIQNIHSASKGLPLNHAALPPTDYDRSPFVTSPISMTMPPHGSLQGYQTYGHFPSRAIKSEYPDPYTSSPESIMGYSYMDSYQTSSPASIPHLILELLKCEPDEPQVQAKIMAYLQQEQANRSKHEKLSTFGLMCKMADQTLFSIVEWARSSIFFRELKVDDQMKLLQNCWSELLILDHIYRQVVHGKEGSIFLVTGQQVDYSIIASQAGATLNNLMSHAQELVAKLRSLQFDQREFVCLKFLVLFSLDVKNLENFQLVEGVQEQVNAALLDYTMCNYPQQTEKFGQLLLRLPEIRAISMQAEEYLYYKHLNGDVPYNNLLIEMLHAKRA

[19] = target: Steroidogenic factor 1 (Homo sapiens) (UniProt Q13285); experiment: SF1 (NR5A1) inverse agonists, counter-screen for LRH-1 inverse agonist project, cell-based, luminescence, high throughput (AID 651614; in the data active means inhibition above about 44%;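 further: cells cotransfected with StAR promoter reporter and SF1 expression vector; 0% = vehicle on cells with receptor and 100% = vehicle on cells lacking receptor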); settings: cell-based SF1 luciferase reporter, at 3.6 µM, hits give high values
Steroidogenic factor 1 (Homo sapiens), sequence (Q13285 whole entry, looked up, the tested form may be a part): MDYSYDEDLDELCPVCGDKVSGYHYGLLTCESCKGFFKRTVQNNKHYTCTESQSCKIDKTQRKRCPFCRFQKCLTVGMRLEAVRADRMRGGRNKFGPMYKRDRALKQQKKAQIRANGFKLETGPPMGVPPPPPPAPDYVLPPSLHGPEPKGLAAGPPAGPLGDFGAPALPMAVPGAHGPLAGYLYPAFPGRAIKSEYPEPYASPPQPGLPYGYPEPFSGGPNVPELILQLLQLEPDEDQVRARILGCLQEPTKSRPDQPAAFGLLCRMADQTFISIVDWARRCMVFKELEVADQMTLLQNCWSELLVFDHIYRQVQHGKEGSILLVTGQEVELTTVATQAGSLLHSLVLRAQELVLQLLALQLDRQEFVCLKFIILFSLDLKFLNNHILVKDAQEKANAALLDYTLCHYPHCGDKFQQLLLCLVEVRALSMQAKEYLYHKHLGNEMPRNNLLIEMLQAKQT

[20] = VP16 transactivation reporter inhibitors, counter-screen for LRH-1 inverse agonist project, cell-based, luminescence, high throughput (AID 651615; in the data active means inhibition above about 33%); settings: Gal4-VP16 luciferase reporter cells, at 3.6 µM, hits give high values
[21] = Gal4-VP16 luciferase reporter inhibitors, counter-screen for COUP-TFII antagonist project, cell-based, luminescence, HEK293 (AID 687007; in the data active means inhibition above about 13%); settings: at 8.5 µM, hits give high values
[22] = target: COUP transcription factor 2 (Homo sapiens) (UniProt P24468); experiment: NR2F2 transcriptional activity inhibitors, confirmation, cell-based, luciferase reporter, HEK293, triplicate (AID 687008;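 active means mean inhibition over three repeats above a set limit taken from the earlier primary screen, cut at about 38% in these data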;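 further: 100% = cells given the luciferase reporter alone without the COUP-TF2 vector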); settings: HEK293 NGFI-A luciferase reporter, luminescence; at 8.5 µM; hits give high values
COUP transcription factor 2 (Homo sapiens), sequence (P24468 whole entry, looked up): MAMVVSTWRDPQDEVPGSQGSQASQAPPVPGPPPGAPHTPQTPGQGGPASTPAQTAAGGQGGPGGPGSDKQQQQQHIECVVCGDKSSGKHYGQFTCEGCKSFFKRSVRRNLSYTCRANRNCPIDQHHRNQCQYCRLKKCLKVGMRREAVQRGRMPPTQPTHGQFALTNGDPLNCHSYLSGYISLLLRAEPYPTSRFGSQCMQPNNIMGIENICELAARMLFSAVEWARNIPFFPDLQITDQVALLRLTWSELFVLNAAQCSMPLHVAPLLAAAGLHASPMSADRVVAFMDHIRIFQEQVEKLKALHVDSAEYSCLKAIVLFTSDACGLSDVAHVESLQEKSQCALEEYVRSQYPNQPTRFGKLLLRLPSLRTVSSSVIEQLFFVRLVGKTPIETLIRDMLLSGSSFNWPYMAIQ

[23] = target: Toll-like receptor 9 (Homo sapiens) (UniProt Q9NR96); experiment: TLR9-MyD88 association inhibitors, retest, confirmation, cell-based, CHO, BLA complementation, fluorescence, triplicate (AID 540250;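 active means mean inhibition across three repeats above about 21% taken from the earlier screen, limit read from the data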;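 further: blue over green emission ratio reports constitutive TLR9 MyD88 association via BLA complementation; 0% = DMSO vehicle wells and 100% = clavulanate BLA inhibitor wells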); settings: CCF4 FRET ratio, at 4.98 µM, hits give high values
Toll-like receptor 9 (Homo sapiens), sequence (Q9NR96 whole entry, looked up): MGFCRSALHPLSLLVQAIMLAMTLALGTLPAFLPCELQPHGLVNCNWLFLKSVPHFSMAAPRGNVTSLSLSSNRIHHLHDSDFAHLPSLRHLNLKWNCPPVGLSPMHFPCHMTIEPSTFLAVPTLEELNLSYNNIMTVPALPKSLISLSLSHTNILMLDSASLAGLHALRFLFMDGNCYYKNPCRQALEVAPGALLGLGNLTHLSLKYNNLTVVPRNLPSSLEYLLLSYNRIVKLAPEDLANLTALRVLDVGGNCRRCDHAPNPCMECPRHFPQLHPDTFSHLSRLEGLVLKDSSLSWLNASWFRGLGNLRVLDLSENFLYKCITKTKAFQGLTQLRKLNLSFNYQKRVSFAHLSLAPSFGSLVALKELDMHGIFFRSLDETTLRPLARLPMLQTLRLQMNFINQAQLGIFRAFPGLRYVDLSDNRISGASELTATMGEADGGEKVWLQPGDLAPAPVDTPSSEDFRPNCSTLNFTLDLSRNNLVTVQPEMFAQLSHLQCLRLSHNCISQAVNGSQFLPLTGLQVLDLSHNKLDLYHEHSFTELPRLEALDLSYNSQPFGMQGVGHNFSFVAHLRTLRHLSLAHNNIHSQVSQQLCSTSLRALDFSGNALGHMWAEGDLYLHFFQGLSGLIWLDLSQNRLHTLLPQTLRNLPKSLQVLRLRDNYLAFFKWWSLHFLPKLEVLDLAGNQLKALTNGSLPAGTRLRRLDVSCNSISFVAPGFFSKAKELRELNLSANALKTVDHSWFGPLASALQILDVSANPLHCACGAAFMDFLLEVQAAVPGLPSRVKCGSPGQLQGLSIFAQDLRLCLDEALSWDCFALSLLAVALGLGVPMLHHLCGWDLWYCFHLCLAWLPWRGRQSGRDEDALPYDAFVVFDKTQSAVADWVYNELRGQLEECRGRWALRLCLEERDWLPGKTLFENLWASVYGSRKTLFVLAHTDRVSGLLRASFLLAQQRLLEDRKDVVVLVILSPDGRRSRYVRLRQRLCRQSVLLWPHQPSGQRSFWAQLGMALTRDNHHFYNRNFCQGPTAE

[24] = beta-lactamase reporter inhibitors in CHO cells, artefact control for TLR9-MyD88 binding inhibitor project, cell-based, fluorescence (AID 540251;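 active means mean inhibition above a 50% cutoff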;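 further: counterscreen of TLR9-MyD88 hits on CMV-driven BLA in CHO-K1 cells; 0% = DMSO alone and 100% = clavulanate blocking BLA; higher means less blue over green ratio so more BLA blockade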); settings: CHO-BLA cells, CCF4 FRET ratio, at 4.98 µM, hits give high values
[25] = CHO cell viability loss – luminescence, single concentration, cytotoxicity control for TLR9-MyD88 binding inhibitor project (AID 588336; in the data active means inhibition above about 11%); settings: TLR9-MyD88 CHO cells cytotoxicity, at 4.98 µM, hits give high values
[26] = target: Receptor-interacting serine/threonine-protein kinase 2 (Homo sapiens) (UniProt O43353); experiment: NOD2-RIPK2 binding disruptors, retest, confirmation, fluorescence, CHO cells, BLA complementation, triplicate (AID 624370;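 active means mean inhibition across replicates above a set limit taken from the earlier primary screen, cut at about 21% in these data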;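 further: 0% = DMSO-only wells and the high end = clavulanate BLA-blocked wells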); settings: CCF4 FRET, at 4.98 µM, hits give high values
Receptor-interacting serine/threonine-protein kinase 2 (Homo sapiens), sequence (O43353 whole entry, looked up): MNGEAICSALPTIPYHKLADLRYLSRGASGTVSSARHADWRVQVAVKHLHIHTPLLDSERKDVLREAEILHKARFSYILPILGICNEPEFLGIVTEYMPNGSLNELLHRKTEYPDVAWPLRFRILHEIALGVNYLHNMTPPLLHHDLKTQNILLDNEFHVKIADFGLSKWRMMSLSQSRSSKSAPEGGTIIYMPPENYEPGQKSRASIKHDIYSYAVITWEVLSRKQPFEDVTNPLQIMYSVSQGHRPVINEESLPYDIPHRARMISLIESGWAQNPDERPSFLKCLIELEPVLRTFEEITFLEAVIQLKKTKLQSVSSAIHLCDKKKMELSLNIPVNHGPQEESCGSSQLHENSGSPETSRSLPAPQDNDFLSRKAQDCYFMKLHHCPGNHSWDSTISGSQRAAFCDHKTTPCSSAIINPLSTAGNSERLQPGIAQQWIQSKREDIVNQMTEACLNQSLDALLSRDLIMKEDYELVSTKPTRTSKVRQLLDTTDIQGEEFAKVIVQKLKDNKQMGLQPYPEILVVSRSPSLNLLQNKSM

[27] = beta-lactamase reporter inhibitors in CHO cells, confirmation, artefact control for NOD2-RIPK2 interaction inhibitor project, cell-based, CHO-K1 CMV-bla, CCF4 FRET, fluorescence (AID 624371;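 active means mean inhibition above the low-control mean inhibition plus three low-control SD, cut at about 11% in these data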;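 further: 0% = DMSO only wells and 100% = clavulanate high control wells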); settings: CCF4 FRET ratio, counterscreen, at 4.98 µM, hits give high values
[28] = target: (Lyso)-N-acylphosphatidylethanolamine lipase (Mus musculus) (UniProt Q8VD66); experiment: ABHD4 inhibitors, retest, confirmation, biochemical, fluorescence polarization, mouse (AID 720658;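 active means mean inhibition across replicates above the hit cutoff set in the primary screen, cut at about 30% in these data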;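 further: 0% = wild-type ABHD4 with DMSO and 100% = catalytically dead S159A mutant with DMSO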); settings: purified mABHD4, FP-Rh probe fluorescence polarization; at 8.92 µM; hits give high values
(Lyso)-N-acylphosphatidylethanolamine lipase (Mus musculus), sequence (Q8VD66 whole entry, looked up): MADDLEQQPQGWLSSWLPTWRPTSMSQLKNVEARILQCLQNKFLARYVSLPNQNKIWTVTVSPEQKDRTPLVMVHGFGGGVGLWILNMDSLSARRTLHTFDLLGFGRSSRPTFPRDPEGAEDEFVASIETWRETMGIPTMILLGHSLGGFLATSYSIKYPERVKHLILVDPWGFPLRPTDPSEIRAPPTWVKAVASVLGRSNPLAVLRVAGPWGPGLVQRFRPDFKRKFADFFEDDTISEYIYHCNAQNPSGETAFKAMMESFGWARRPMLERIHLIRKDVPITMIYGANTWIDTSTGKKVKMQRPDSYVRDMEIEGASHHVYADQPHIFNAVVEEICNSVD

[29] = test system: HIV-1 integrase (multimerization); experiment: HIV-1 IN multimer formation enhancers, counter-screen for LEDGF/p75 integration inhibitor project, biochemical, TR-FRET (AID 1053131); settings: TR-FRET HIV-1 integrase multimerization, at 7.7 µM, hits give high values
[30] = TR-FRET optical interference artefacts, confirmation, artefact control for LEDGF/p75-dependent integration inhibitor project, biochemical, HIV-1 IN multimerization (AID 1053135;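 active means inhibition above the mean over all tested compounds plus 3 SD, which no compound reached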;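 further: 0% = integrase with antibodies and DMSO and 100% = antibodies without integrase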); settings: TR-FRET optical interference counterscreen, at 7.7 µM, hits give high values
[31] = test system: HIV-1 integrase / human LEDGF/p75 complex; experiment: inhibitors of HIV-1 IN-LEDGF/p75 DNA integration, confirmation, biochemical, TR-FRET (AID 1053136; in the data active means inhibition above about 14%); settings: TR-FRET LEDGF/p75-dependent HIV-1 integration, at 3.7 µM, hits give high values
[32] = test system: Fam108b (Abhd17b) serine hydrolase [Mus musculus]; experiment: mouse Fam108b serine hydrolase inhibitors, confirmation, counter-screen for RBBP9 inhibitor project, biochemical, fluorescence polarization, triplicate (AID 1978;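 active means inhibition above a limit from the primary screen, the mean over all compounds plus 3 SD, cut at about 19% in these data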;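 further: 0% = median of active Fam108b wells and 100% = catalytically dead S170A mutant; inhibitors free the probe so polarization falls as inhibition rises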); settings: recombinant Fam108b, FP-Rh probe fluorescence polarization; at 9.51 µM; hits give high values
[33] = target: Serine protease HTRA1 (Homo sapiens) (UniProt Q92743); experiment: HTRA1 protease inhibitors, retest, confirmation, biochemical, fluorescence polarization (AID 540248;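 active means mean inhibition over three repeats above a set limit taken from the earlier primary screen, cut at about 37% in these data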;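 further: 0% = HTRA1 with DMSO and 100% = wells lacking HTRA1; inhibitors block probe binding so polarization drops and inhibition rises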); settings: recombinant HTRA1, FP-rhodamine activity-based probe, at 5.96 µM, hits give high values
[34] = target: Sphingosine 1-phosphate receptor 4 (Homo sapiens) (UniProt O95977); experiment: S1P4 receptor antagonists, human, confirmation, cell-based (AID 1524; in the data active means inhibition above about 30%); settings: S1P4-expressing cell line, antagonist mode, reporter read-out; at 4.98 µM; hits give high values
Sphingosine 1-phosphate receptor 4 (Homo sapiens), sequence (O95977 whole entry, looked up): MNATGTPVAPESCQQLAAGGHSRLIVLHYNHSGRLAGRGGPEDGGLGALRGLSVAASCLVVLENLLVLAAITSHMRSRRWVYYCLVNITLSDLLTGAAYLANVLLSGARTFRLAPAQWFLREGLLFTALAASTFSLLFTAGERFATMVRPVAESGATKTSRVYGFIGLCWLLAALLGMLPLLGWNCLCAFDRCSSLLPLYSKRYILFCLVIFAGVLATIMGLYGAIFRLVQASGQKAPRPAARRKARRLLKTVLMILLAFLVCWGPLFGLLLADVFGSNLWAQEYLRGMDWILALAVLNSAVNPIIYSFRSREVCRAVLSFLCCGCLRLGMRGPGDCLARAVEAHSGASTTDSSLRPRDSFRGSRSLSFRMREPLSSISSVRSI

[35] = target: Sphingosine 1-phosphate receptor 1 (Homo sapiens) (UniProt P21453); experiment: S1P1 receptor antagonists, human, counter-screen for S1P4 antagonist project, cell-based (AID 1564; in the data active means inhibition above about 40%;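 further: receptor stimulated with S1P near its EC80; 0% = agonist stimulated wells and 100% = vehicle only wells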); settings: cell-based S1P1 antagonist counterscreen, at 4.98 µM, hits give high values
Sphingosine 1-phosphate receptor 1 (Homo sapiens), sequence (P21453 whole entry, looked up): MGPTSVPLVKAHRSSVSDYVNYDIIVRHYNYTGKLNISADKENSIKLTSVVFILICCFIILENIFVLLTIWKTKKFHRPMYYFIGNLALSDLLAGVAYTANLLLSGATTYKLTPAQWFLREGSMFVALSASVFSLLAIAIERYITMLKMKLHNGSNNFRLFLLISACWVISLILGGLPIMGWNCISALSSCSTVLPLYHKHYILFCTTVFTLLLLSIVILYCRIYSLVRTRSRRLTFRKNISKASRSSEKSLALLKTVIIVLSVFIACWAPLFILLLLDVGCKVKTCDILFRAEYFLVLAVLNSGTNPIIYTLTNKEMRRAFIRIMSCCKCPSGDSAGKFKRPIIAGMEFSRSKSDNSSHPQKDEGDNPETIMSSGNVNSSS

O=C(Nc1ccc(Cl)cn1)c1cnn2cccnc12
active: activation (% of control) [1] 171% | activation (% of control) [3] 111%
inactive: activation (% of control) [2] 128%

CCCCCCCCn1c2c(c(=N)c3c1CCC3)CCCC2
inactive: inhibition [4] 23.3%
active: inhibition [5] 27.8% | inhibition [6] 86.6% | inhibition [7] 43.9% | inhibition [8] 28.9% | inhibition [9] 115% | inhibition [10] 23.5% | inhibition [11] 85.1% | inhibition [12] 87.4% | inhibition [13] 66.6% | inhibition [14] 87.6% | inhibition [15] 99.3% | inhibition [16] 91.4% | inhibition [17] 78.1% | inhibition [18] 110% | inhibition [19] 96.5% | inhibition [20] 96.8% | inhibition [21] 32.1% | inhibition [22] 87.4%

CC(=O)Nc1cccc(-c2cnc3ccccc3n2)c1
active: activation (% of control) [1] 165%
inactive: activation (% of control) [2] 126% | activation (% of control) [3] 101%

CCN(CC)CCCC(C)n1c2nc(=O)[nH]c(=O)c-2nc2cc(Cl)ccc21 (centres undefined)
inactive: inhibition [23] 12.3% | inhibition [24] 14.8% | inhibition [25] -0.12% | activation [29] 2.04% | inhibition [30] -7.01%
active: inhibition [26] 38.1% | inhibition [27] 40% | inhibition [28] 44.4% | inhibition [31] 59.8%

Cc1cccc(COc2ccccc2/C=N/Nc2ccc([N+](=O)[O-])cc2)c1
inactive: inhibition [4] 16.9% | inhibition [32] 9.96% | inhibition [23] 20.3% | inhibition [24] 23.3% | inhibition [25] -1.39%
active: inhibition [5] 36.9% | inhibition [26] 44.2% | inhibition [27] 50.4%

Cc1cc(C(=O)N/N=C/c2ccc(O)c([N+](=O)[O-])c2)c(C)n1-c1ccc(F)cc1
active: inhibition [33] 120% | inhibition [28] 74% | activation [29] 14.2% | inhibition [31] 17.8%
inactive: inhibition [30] -71.4%

NNc1cccc(C=Cc2ccccc2)cc1=O
active: inhibition [33] 47.8% | activation [29] 13.3% | inhibition [31] 33.8%
inactive: inhibition [30] -47.7%

O=C1c2cccc3c([N+](=O)[O-])ccc(c23)C(=O)N1CC1CCCO1 (centres undefined)
active: inhibition [4] 82.5% | inhibition [5] 108% | inhibition [34] 112% | inhibition [35] 118% | inhibition [23] 45.8% | inhibition [24] 73.2% | inhibition [25] 56.5% | inhibition [26] 83% | inhibition [27] 70.6%

COc1ccc(NC(=O)/C(Cl)=C(/Cl)S(=O)Cc2ccc(C)cc2)cn1 (centres undefined)
active: inhibition [34] 121% | inhibition [35] 117% | inhibition [9] 109% | inhibition [10] 87%
